# From the supplement of paper PMC12282887
# ± gives the standard deviation of the averaged measurements.
# How the values were obtained:
# Assay in all cases: promoter activity interaction Z-score (Lux/OD deviation from empty-vector control); higher = stronger promoter induction by the compound
# [1] = tested on: E. coli BW25113 robp lux reporter
# How it was run: (§1)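 Four 1:2 dilutions of each compound were tested in biological duplicates on E. coli BW25113 carrying low-copy luxCDABE promoter reporters, either wild type or deleted for one of three genes. Cultures of 40 µl LB Lennox in 384-well plates were kept at 37°C and read for OD600 and luminescence every 30 min for 12 h. Integration windows were 0–8 h for wild type and 1–9 h for deletion strains, and wells under 10% of the median growth value were discarded. The score is a Z-transformed residual of growth-normalised luminescence relative to a control fit.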
# [2] = tested on: E. coli BW25113 soxSp lux reporter
# How it was run: as §1
# [3] = tested on: E. coli BW25113 tolCp lux reporter
# How it was run: as §1
# [4] = tested on: E. coli BW25113 acrABp lux reporter
# How it was run: as §1
# [5] = tested on: E. coli BW25113 micFp lux reporter
# How it was run: as §1
# [6] = tested on: E. coli BW25113 ompFp lux reporter
# How it was run: as §1
# [7] = 68.6 µg/ml, genetic background: wild type
# [8] = 68.6 µg/ml, genetic background: ΔmarA
# [9] = 68.6 µg/ml, genetic background: Δrob
# [10] = 68.6 µg/ml, genetic background: ΔsoxS
# [11] = 8.6 µg/ml, genetic background: wild type
# [12] = 8.6 µg/ml, genetic background: ΔmarA
# [13] = 8.6 µg/ml, genetic background: Δrob
# [14] = 8.6 µg/ml, genetic background: ΔsoxS
# [15] = 17.1 µg/ml, genetic background: wild type
# [16] = 17.1 µg/ml, genetic background: ΔmarA
# [17] = 17.1 µg/ml, genetic background: Δrob
# [18] = 17.1 µg/ml, genetic background: ΔsoxS
# [19] = 34.3 µg/ml, genetic background: wild type
# [20] = 34.3 µg/ml, genetic background: ΔmarA
# [21] = 34.3 µg/ml, genetic background: Δrob
# [22] = 34.3 µg/ml, genetic background: ΔsoxS
# [23] = 11.9 µg/ml, genetic background: wild type
# [24] = 11.9 µg/ml, genetic background: ΔmarA
# [25] = 11.9 µg/ml, genetic background: Δrob
# [26] = 11.9 µg/ml, genetic background: ΔsoxS
# [27] = 23.7 µg/ml, genetic background: wild type
# [28] = 23.7 µg/ml, genetic background: ΔmarA
# [29] = 23.7 µg/ml, genetic background: Δrob
# [30] = 23.7 µg/ml, genetic background: ΔsoxS
# [31] = 47.4 µg/ml, genetic background: wild type
# [32] = 47.4 µg/ml, genetic background: ΔmarA
# [33] = 47.4 µg/ml, genetic background: Δrob
# [34] = 47.4 µg/ml, genetic background: ΔsoxS
# [35] = 94.8 µg/ml, genetic background: wild type
# [36] = 94.8 µg/ml, genetic background: ΔmarA
# [37] = 94.8 µg/ml, genetic background: Δrob
# [38] = 94.8 µg/ml, genetic background: ΔsoxS
compound,measurement,setting,value
Nc1ccc(C(=O)O)cc1 [4-Aminobenzoic acid],promoter activity interaction Z-score,[1]; [7],0.598 ± 0.44
same,promoter activity interaction Z-score,[1]; [8],1.92 ± 1.2
same,promoter activity interaction Z-score,[1]; [9],2.53 ± 2.5
same,promoter activity interaction Z-score,[1]; [10],2.68 ± 1.7
same,promoter activity interaction Z-score,[2]; [11],0.154 ± 0.019
same,promoter activity interaction Z-score,[2]; [12],0.4615 ± 0.00081
same,promoter activity interaction Z-score,[2]; [13],0.443 ± 0.19
same,promoter activity interaction Z-score,[2]; [14],0.4 ± 0.53
same,promoter activity interaction Z-score,[2]; [15],0.18 ± 0.23
same,promoter activity interaction Z-score,[2]; [16],0.618 ± 0.11
same,promoter activity interaction Z-score,[2]; [17],0.555 ± 0.098
same,promoter activity interaction Z-score,[2]; [18],0.287 ± 0.083
same,promoter activity interaction Z-score,[2]; [19],0.259 ± 0.017
same,promoter activity interaction Z-score,[2]; [20],0.436 ± 0.14
same,promoter activity interaction Z-score,[2]; [21],0.48 ± 0.11
same,promoter activity interaction Z-score,[2]; [22],0.363 ± 0.93
same,promoter activity interaction Z-score,[2]; [7],-0.597 ± 0.028
same,promoter activity interaction Z-score,[2]; [8],0.693 ± 0.26
same,promoter activity interaction Z-score,[2]; [9],0.532 ± 0.4
same,promoter activity interaction Z-score,[2]; [10],-0.372 ± 0.24
same,promoter activity interaction Z-score,[3]; [11],-0.592 ± 1.1
same,promoter activity interaction Z-score,[3]; [12],0.924 ± 0.68
same,promoter activity interaction Z-score,[3]; [13],-0.26 ± 0.81
same,promoter activity interaction Z-score,[3]; [14],0.91 ± 0.25
same,promoter activity interaction Z-score,[3]; [15],-0.356 ± 1
same,promoter activity interaction Z-score,[3]; [16],0.371 ± 2.1
same,promoter activity interaction Z-score,[3]; [17],0.781 ± 1.4
same,promoter activity interaction Z-score,[3]; [18],-0.463 ± 0.096
same,promoter activity interaction Z-score,[3]; [19],0.348 ± 0.41
same,promoter activity interaction Z-score,[3]; [20],0.458 ± 1.9
same,promoter activity interaction Z-score,[3]; [21],0.119 ± 0.56
same,promoter activity interaction Z-score,[3]; [22],1.86 ± 0.96
same,promoter activity interaction Z-score,[3]; [7],0.28 ± 0.49
same,promoter activity interaction Z-score,[3]; [8],2.27 ± 0.56
same,promoter activity interaction Z-score,[3]; [9],0.498 ± 0.67
same,promoter activity interaction Z-score,[3]; [10],1.22 ± 0.073
NCCc1ccc(O)c(O)c1 [Dopamine],promoter activity interaction Z-score,[4]; [23],0.174 ± 0.27
same,promoter activity interaction Z-score,[4]; [24],-0.87 ± 0.6
same,promoter activity interaction Z-score,[4]; [25],-0.259 ± 0.25
same,promoter activity interaction Z-score,[4]; [26],0.316 ± 0.49
same,promoter activity interaction Z-score,[4]; [27],-0.0683 ± 0.28
same,promoter activity interaction Z-score,[4]; [28],-0.0201 ± 0.65
same,promoter activity interaction Z-score,[4]; [29],-0.428 ± 0.0062
same,promoter activity interaction Z-score,[4]; [30],-0.0876 ± 0.18
same,promoter activity interaction Z-score,[4]; [31],0.18 ± 0.084
same,promoter activity interaction Z-score,[4]; [32],-1.12 ± 0.53
same,promoter activity interaction Z-score,[4]; [33],-0.499 ± 0.094
same,promoter activity interaction Z-score,[4]; [34],-0.0203 ± 0.46
same,promoter activity interaction Z-score,[4]; [35],-0.304 ± 0.4
same,promoter activity interaction Z-score,[4]; [36],-0.754 ± 0.56
same,promoter activity interaction Z-score,[4]; [37],-0.623 ± 0.094
same,promoter activity interaction Z-score,[4]; [38],-0.852 ± 0.031
same,promoter activity interaction Z-score,[5]; [23],-0.0957 ± 0.4
same,promoter activity interaction Z-score,[5]; [24],-0.00669 ± 0.09
same,promoter activity interaction Z-score,[5]; [25],-0.0714 ± 0.048
same,promoter activity interaction Z-score,[5]; [26],-0.289 ± 0.13
same,promoter activity interaction Z-score,[5]; [27],0.149 ± 0.39
same,promoter activity interaction Z-score,[5]; [28],0.0171 ± 0.089
same,promoter activity interaction Z-score,[5]; [29],-0.0648 ± 0.13
same,promoter activity interaction Z-score,[5]; [30],-0.0534 ± 0.087
same,promoter activity interaction Z-score,[5]; [31],-0.077 ± 0.31
same,promoter activity interaction Z-score,[5]; [32],-0.0143 ± 0.025
same,promoter activity interaction Z-score,[5]; [33],-0.12 ± 0.027
same,promoter activity interaction Z-score,[5]; [34],-0.221 ± 0.014
same,promoter activity interaction Z-score,[5]; [35],-0.3274 ± 0.00091
same,promoter activity interaction Z-score,[5]; [36],0.0328 ± 0.11
same,promoter activity interaction Z-score,[5]; [37],-0.149 ± 0.093
same,promoter activity interaction Z-score,[5]; [38],-0.745 ± 0.067
same,promoter activity interaction Z-score,[6]; [23],0.401 ± 0.57
same,promoter activity interaction Z-score,[6]; [24],-0.363 ± 0.16
same,promoter activity interaction Z-score,[6]; [25],-0.182 ± 0.48
same,promoter activity interaction Z-score,[6]; [26],-0.36 ± 0.38
same,promoter activity interaction Z-score,[6]; [27],-0.18 ± 0.33
same,promoter activity interaction Z-score,[6]; [28],0.285 ± 0.88
same,promoter activity interaction Z-score,[6]; [29],-0.131 ± 0.68
same,promoter activity interaction Z-score,[6]; [30],-0.722 ± 0.37
same,promoter activity interaction Z-score,[6]; [31],0.112 ± 0.24
same,promoter activity interaction Z-score,[6]; [32],-0.55 ± 0.36
same,promoter activity interaction Z-score,[6]; [33],-0.52 ± 0.2
same,promoter activity interaction Z-score,[6]; [34],-0.843 ± 0.13
same,promoter activity interaction Z-score,[6]; [35],-0.811 ± 0.18
same,promoter activity interaction Z-score,[6]; [36],-0.358 ± 0.12
same,promoter activity interaction Z-score,[6]; [37],-0.473 ± 0.64
same,promoter activity interaction Z-score,[6]; [38],-1.22 ± 0.11
same,promoter activity interaction Z-score,[1]; [23],0.58 ± 0.43
same,promoter activity interaction Z-score,[1]; [24],-0.0165 ± 0.28
same,promoter activity interaction Z-score,[1]; [25],-0.285 ± 0.42
same,promoter activity interaction Z-score,[1]; [26],-0.285 ± 0.27
same,promoter activity interaction Z-score,[1]; [27],0.285 ± 0.52
same,promoter activity interaction Z-score,[1]; [28],1.42 ± 1.2
same,promoter activity interaction Z-score,[1]; [29],-0.0375 ± 0.68
same,promoter activity interaction Z-score,[1]; [30],0.593 ± 1.6
same,promoter activity interaction Z-score,[1]; [31],0.737 ± 0.14
same,promoter activity interaction Z-score,[1]; [32],-0.645 ± 0.12
same,promoter activity interaction Z-score,[1]; [33],-0.805 ± 0.17
same,promoter activity interaction Z-score,[1]; [34],-1.1 ± 0.16
same,promoter activity interaction Z-score,[1]; [35],-0.828 ± 0.0096
same,promoter activity interaction Z-score,[1]; [36],0.583 ± 0.9
same,promoter activity interaction Z-score,[1]; [37],-1.32 ± 0.2
same,promoter activity interaction Z-score,[1]; [38],-2.04 ± 0.13
same,promoter activity interaction Z-score,[2]; [23],0.474 ± 0.25
same,promoter activity interaction Z-score,[2]; [24],-0.0183 ± 0.11
same,promoter activity interaction Z-score,[2]; [25],-0.0377 ± 0.026
same,promoter activity interaction Z-score,[2]; [26],-0.0441 ± 0.24
same,promoter activity interaction Z-score,[2]; [27],0.394 ± 0.015
same,promoter activity interaction Z-score,[2]; [28],0.0576 ± 0.031
same,promoter activity interaction Z-score,[2]; [29],-0.0399 ± 0.15
same,promoter activity interaction Z-score,[2]; [30],-0.277 ± 0.03
same,promoter activity interaction Z-score,[2]; [31],0.201 ± 0.11
same,promoter activity interaction Z-score,[2]; [32],-0.0617 ± 0.12
same,promoter activity interaction Z-score,[2]; [33],-0.00712 ± 0.2
same,promoter activity interaction Z-score,[2]; [34],-0.3 ± 0.13
same,promoter activity interaction Z-score,[2]; [35],-0.211 ± 0.15
same,promoter activity interaction Z-score,[2]; [36],-0.1512 ± 0.0014
same,promoter activity interaction Z-score,[2]; [37],-0.176 ± 0.19
same,promoter activity interaction Z-score,[2]; [38],-0.581 ± 0.061
same,promoter activity interaction Z-score,[3]; [23],0.393 ± 0.4
same,promoter activity interaction Z-score,[3]; [24],-0.496 ± 0.057
same,promoter activity interaction Z-score,[3]; [25],-0.398 ± 0.89
same,promoter activity interaction Z-score,[3]; [26],0.889 ± 0.7
same,promoter activity interaction Z-score,[3]; [27],0.663 ± 0.58
same,promoter activity interaction Z-score,[3]; [28],0.117 ± 0.58
same,promoter activity interaction Z-score,[3]; [29],-0.413 ± 0.2
same,promoter activity interaction Z-score,[3]; [30],-0.0415 ± 0.32
same,promoter activity interaction Z-score,[3]; [31],-0.164 ± 0.13
same,promoter activity interaction Z-score,[3]; [32],-0.559 ± 0.79
same,promoter activity interaction Z-score,[3]; [33],-0.226 ± 0.6
same,promoter activity interaction Z-score,[3]; [34],-0.165 ± 0.64
same,promoter activity interaction Z-score,[3]; [35],-0.754 ± 0.24
same,promoter activity interaction Z-score,[3]; [36],-0.55 ± 0.46
same,promoter activity interaction Z-score,[3]; [37],-0.192 ± 0.73
same,promoter activity interaction Z-score,[3]; [38],-1 ± 0.74
